test system: not listed separately; assay: binders of probe aFGF10 on microarray, primary screen, stem cell growth factor project, biochemical, small-molecule microarray, fluorescence 635/667 (AID 1071); conditions: higher = more signal;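 note: score merges 667 nm spot intensity and signal to noise from triplicate slides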

SMILES | composite z-score
COc1ccc(-c2nc3c(c4c2C[C@H](C)OC4)CN(CCC(C)C)CC3)cc1 | 0.644
CO[C@@H]1COC(=O)[C@@H]2CCCN2C(=O)[C@@H](C)COC(=O)[C@H](COCc2ccccc2)NC(=O)CC=C[C@H]1C | 0.451
CCN1C(=O)[C@H]2[C@H]3[C@H](O)[C@H](O)CC(=NOC(C)CN4CCCCc5nc(C)c(C)cc54)[C@@H]3CC[C@H]2C1=O (stereo partly specified) | 0.223
CCc1cc2c(nc1CC)CCN(CCC(C)=NO[C@@H](C)c1cc(-c3c(C)cc(C)cc3C)no1)C2 | -0.298
CO[C@H]1O[C@H](CO)[C@@H](OC(=O)Nc2ccc3c(c2)OCO3)[C@H](OC(=O)Nc2ccccc2-c2ccccc2)[C@@H]1OC(=O)Nc1ccccc1-c1ccccc1 | 1.13
COC(=O)[C@@]1(Cc2ccc(F)cc2)[C@H]2c3cc(C(=O)N(C)C)n(Cc4ccc(OC)c(OC)c4)c3C[C@H]2CN1C(=O)c1ccccc1 | 0.551
CC(C)NC(=O)[C@@]1(C)c2ccccc2C(=O)N(Cc2cc(F)cc(C(F)(F)F)c2)[C@H]1c1ccc(CO)cc1 | 0.888
O=C1NC(=O)C2C1C=CC(C(O)Cc1ccccc1)N2Nc1ccccn1 (stereo unspecified) | 0.477
CC[C@@H](c1ccccc1)n1c(=O)n2n(c1=O)[C@H]1[C@H](O)[C@@H]3O[C@@H]3C(=NOCC(C)C)[C@H]1CC2 | 0.0304
COc1cccc([C@H]2Oc3ccc(OC)cc3C(=NO[C@H](C)c3cn([C@@H]4COC[C@H]4O)nn3)[C@@H]2O)c1 | -0.246
COCCOC(=O)N1C(=O)[C@@]2(c3cc(C#CCNC(N)=O)ccc31)[C@H](c1ccc(O)cc1)N1[C@H](c3ccccc3)[C@H](c3ccccc3)OC(=O)[C@H]1[C@@H]2C(=O)N1CCCCCCC1 | 0.646
C[C@@H](c1ccccc1)N1C(=O)[C@H]2[C@H]3[C@H](O)C=CC(=O)[C@@H]3CC[C@H]2C1=O | 0.277
CCCC[C@H]1OB(O)C[C@H]2C1=C(C)C[C@H]1C(=O)N(C)C(=O)[C@H]12 | 0.719
CCCCc1nc2c(c3c1C[C@H](C)OC3)CN(CCC(C)C)CC2 | 0.509
C/C=C\[C@@H](NCc1ccccc1Br)[C@@H](O)Cc1ccccc1 | -0.75
CC(=O)C[C@H](O)[C@@H](NC(=O)OC(C)(C)C)C(C)C | -0.328
CC(C)=CCCC(C)=CCON=C1C[C@@H](O)[C@@H](O)[C@@H]2[C@@H]3C(=O)N(C[C@@H]4CCCO4)C(=O)[C@@H]3CC[C@@H]12 | 0.84
CCOC(=O)NN=C1C[C@@H](O)[C@@H](O)[C@@H]2[C@@H]3C(=O)N(C(C)(C)C)C(=O)[C@@H]3CC[C@@H]12 | 0.177
COCCCNC(=O)[C@]1(Cc2ccccc2)N=C(c2ccc(OCCCO)cc2)O[C@@H]1c1ccccc1 | 0.791
CC(C)=NOCc1ccc(-c2cc(-c3ccccc3)no2)cc1 | 0.241
COCCCNC(=O)[C@@]1(Sc2ccc(C)cc2)CC(=O)N(Cc2ccccc2)[C@@H]1c1ccc(CO)cc1I | -0.134
COc1ccc(-c2ccc3c(n2)CCCN3CC(O)CN2CCCc3nc(C)c(C)cc32)cc1 (stereo unspecified) | 0.961
CC(=O)OC[C@H]1O[C@H](CC=NOC[C@@H](C)[C@H](OCc2ccccc2)C(C)C)C=C[C@@H]1OC(C)=O | 0.0055
CC(CCC(=O)OC[C@H]1O[C@H](C#Cc2ccccc2)C=C[C@@H]1Oc1ccc(C)cc1)=NO[C@@H](C)c1cn([C@H](CO)Cc2ccccc2)nn1 | 0.63
COc1ccc([Si](C)(C)[C@H]2[C@H](CCO)O[C@@]3(C(=O)N(Cc4cccc(NC(=O)[C@H](C)O)c4)c4ccccc43)[C@@H]2C)cc1 | 0.136

molecular target: Neurogenic locus notch homolog protein 2 (Homo sapiens) (UniProt Q04721); assay: Notch2 binders on small-molecule microarrays, primary screen, biochemical, small-molecule microarray, 635 nm fluorescence, stem cell growth factors (AID 1073); conditions: Notch2 binding, higher = more signal
Sequence (Q04721 whole entry, looked up): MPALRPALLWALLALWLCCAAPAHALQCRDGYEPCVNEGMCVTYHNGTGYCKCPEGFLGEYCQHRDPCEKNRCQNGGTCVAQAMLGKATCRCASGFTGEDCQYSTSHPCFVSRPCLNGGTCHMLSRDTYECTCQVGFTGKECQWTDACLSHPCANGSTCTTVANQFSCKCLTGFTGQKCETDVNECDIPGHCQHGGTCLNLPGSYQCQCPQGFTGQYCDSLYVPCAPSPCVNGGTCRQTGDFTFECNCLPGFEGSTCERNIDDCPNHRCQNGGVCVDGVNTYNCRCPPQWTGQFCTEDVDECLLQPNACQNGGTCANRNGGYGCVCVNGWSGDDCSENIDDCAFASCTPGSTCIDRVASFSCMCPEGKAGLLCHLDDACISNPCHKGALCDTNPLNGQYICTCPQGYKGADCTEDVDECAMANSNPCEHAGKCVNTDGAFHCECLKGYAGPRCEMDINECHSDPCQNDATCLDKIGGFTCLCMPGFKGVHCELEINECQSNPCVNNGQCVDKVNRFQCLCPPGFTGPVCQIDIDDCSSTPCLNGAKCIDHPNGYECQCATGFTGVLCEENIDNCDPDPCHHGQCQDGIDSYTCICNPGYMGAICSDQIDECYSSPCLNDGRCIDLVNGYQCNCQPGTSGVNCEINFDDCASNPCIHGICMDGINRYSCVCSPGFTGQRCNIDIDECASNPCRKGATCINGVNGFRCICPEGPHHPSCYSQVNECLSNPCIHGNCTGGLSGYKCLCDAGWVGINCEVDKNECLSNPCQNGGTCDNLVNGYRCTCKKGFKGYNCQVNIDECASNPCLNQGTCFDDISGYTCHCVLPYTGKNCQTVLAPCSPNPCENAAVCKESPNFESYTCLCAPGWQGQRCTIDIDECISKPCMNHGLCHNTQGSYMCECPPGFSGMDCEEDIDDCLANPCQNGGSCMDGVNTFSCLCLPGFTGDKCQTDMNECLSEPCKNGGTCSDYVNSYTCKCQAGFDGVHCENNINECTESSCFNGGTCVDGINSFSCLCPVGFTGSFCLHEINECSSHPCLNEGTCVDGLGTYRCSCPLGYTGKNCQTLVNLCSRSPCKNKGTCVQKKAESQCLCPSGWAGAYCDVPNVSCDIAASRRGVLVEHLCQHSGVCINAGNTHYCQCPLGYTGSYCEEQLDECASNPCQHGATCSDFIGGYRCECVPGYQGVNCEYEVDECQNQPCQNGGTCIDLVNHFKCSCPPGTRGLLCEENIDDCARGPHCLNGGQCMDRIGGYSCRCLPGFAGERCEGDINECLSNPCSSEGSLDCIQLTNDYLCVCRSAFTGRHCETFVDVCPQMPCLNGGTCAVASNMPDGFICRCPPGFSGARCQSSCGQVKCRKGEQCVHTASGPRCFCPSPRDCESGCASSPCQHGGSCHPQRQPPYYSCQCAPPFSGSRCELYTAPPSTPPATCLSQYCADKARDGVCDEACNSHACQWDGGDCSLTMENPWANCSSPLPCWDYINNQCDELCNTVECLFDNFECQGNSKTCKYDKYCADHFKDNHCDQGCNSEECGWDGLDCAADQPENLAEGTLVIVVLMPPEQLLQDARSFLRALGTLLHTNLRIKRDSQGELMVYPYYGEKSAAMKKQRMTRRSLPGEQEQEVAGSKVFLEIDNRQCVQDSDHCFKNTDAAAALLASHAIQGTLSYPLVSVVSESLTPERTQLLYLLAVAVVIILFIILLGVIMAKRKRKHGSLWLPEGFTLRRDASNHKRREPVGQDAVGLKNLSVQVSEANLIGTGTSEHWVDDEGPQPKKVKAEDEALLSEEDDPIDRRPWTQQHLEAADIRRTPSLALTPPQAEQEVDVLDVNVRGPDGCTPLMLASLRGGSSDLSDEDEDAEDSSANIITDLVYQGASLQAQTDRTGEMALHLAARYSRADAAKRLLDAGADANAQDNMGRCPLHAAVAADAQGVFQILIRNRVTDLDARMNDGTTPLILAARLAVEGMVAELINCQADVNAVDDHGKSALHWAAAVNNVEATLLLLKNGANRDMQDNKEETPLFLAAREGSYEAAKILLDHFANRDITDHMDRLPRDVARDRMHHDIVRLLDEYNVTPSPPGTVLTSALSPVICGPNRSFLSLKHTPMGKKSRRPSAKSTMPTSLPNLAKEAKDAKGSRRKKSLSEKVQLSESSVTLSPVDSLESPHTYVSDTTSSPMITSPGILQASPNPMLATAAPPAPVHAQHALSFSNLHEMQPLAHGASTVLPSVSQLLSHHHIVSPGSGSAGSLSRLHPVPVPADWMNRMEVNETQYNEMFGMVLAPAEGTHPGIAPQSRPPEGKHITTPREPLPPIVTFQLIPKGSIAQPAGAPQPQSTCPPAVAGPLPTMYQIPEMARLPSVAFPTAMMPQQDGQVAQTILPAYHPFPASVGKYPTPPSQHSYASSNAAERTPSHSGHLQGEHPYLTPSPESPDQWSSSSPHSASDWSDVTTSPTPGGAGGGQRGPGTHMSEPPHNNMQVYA

SMILES | composite z-score
CC(C)CON=C1[C@H]2CCn3c(=O)n(-c4ccccc4)c(=O)n3[C@H]2[C@H](O)[C@@H]2O[C@H]12 | 0.532
O=C1C[C@@H](O)[C@@H](O)[C@@H]2[C@@H]3C(=O)N(c4cccc(Oc5ccccc5)c4)C(=O)[C@@H]3CC[C@@H]12 | 1.26
CO[C@H]([C@@H](C)[C@H](OC)c1ccccc1)[C@H](C)[C@@H](OC)[C@H](C)C(C)=O | -0.448
Cc1ccc(S[C@]2(C(=O)NCC(F)(F)F)CC(=O)N(Cc3ccccc3Cl)[C@@H]2c2ccc(CO)cc2I)cc1 | -1.23
O=C1O[C@@H](c2ccccc2)[C@@H](c2ccccc2)N2[C@@H](c3ccc(O)cc3)[C@]3(C(=O)Nc4ccccc43)[C@@H](C(=O)O)[C@H]12 | 0.0863
COCCNC(=O)OCC1CCCC2(CC(OC(=O)NCCc3ccc(F)cc3)CC(CCC(=O)N[C@@H](C)C(=O)OC)O2)O1 (stereo partly specified) | 1.1
CCCNC(=O)[C@@H]1c2ccccc2C(=O)N(c2ccc(C)cn2)[C@H]1c1ccc(CO)cc1 | -1.01
CCOC(=O)[C@H](CC(C)C)NC(=O)CCC1CC(OC(=O)NCCc2ccc(F)cc2)CC2(CCCC(COC(=O)NCc3ccccc3)O2)O1 (stereo partly specified) | 0.769
CCOC(=O)CCN1C(=O)[C@H]2[C@H]3[C@H](O)[C@H](O)CC(=O)[C@H]3CC[C@H]2C1=O | 0.709
C=CCC(OC(C)=O)[C@@H]1[C@@H](N(Cc2cc3ccccc3o2)C(=O)Cc2ccc(F)cc2)c2cc(OCCCO)ccc2N1C(=O)Cc1ccc(OC)cc1 (stereo partly specified) | -0.383
CCOC(=O)NN=C1C[C@@H](O)[C@@H](O)[C@@H]2[C@@H]3C(=O)N(C[C@@H]4CCCO4)C(=O)[C@@H]3CC[C@@H]12 | 0.453
COc1ccc(-c2nc3c(c4c2C[C@H](C)OC4)CN(CCC(C)C)CC3)cc1 | 1.04
CO[C@@H]1COC(=O)[C@@H]2CCCN2C(=O)[C@@H](C)COC(=O)[C@H](COCc2ccccc2)NC(=O)CC=C[C@H]1C | 0.433
CCN1C(=O)[C@H]2[C@H]3[C@H](O)[C@H](O)CC(=NOC(C)CN4CCCCc5nc(C)c(C)cc54)[C@@H]3CC[C@H]2C1=O (stereo partly specified) | 0.462
CCc1cc2c(nc1CC)CCN(CCC(C)=NO[C@@H](C)c1cc(-c3c(C)cc(C)cc3C)no1)C2 | -0.89
CO[C@H]1O[C@H](CO)[C@@H](OC(=O)Nc2ccc3c(c2)OCO3)[C@H](OC(=O)Nc2ccccc2-c2ccccc2)[C@@H]1OC(=O)Nc1ccccc1-c1ccccc1 | 1.57
COC(=O)[C@@]1(Cc2ccc(F)cc2)[C@H]2c3cc(C(=O)N(C)C)n(Cc4ccc(OC)c(OC)c4)c3C[C@H]2CN1C(=O)c1ccccc1 | 1.56
CC(C)NC(=O)[C@@]1(C)c2ccccc2C(=O)N(Cc2cc(F)cc(C(F)(F)F)c2)[C@H]1c1ccc(CO)cc1 | 1.54

SMILES | composite z-score
O=C1NC(=O)C2C1C=CC(C(O)Cc1ccccc1)N2Nc1ccccn1 (stereo unspecified) | 1.14
CC[C@@H](c1ccccc1)n1c(=O)n2n(c1=O)[C@H]1[C@H](O)[C@@H]3O[C@@H]3C(=NOCC(C)C)[C@H]1CC2 | 0.409
COc1cccc([C@H]2Oc3ccc(OC)cc3C(=NO[C@H](C)c3cn([C@@H]4COC[C@H]4O)nn3)[C@@H]2O)c1 | -0.315
COCCOC(=O)N1C(=O)[C@@]2(c3cc(C#CCNC(N)=O)ccc31)[C@H](c1ccc(O)cc1)N1[C@H](c3ccccc3)[C@H](c3ccccc3)OC(=O)[C@H]1[C@@H]2C(=O)N1CCCCCCC1 | 1.1
C[C@@H](c1ccccc1)N1C(=O)[C@H]2[C@H]3[C@H](O)C=CC(=O)[C@@H]3CC[C@H]2C1=O | 0.348
CCCC[C@H]1OB(O)C[C@H]2C1=C(C)C[C@H]1C(=O)N(C)C(=O)[C@H]12 | 1.09
CCCCc1nc2c(c3c1C[C@H](C)OC3)CN(CCC(C)C)CC2 | 1.16
C/C=C\[C@@H](NCc1ccccc1Br)[C@@H](O)Cc1ccccc1 | -1.46
CC(=O)C[C@H](O)[C@@H](NC(=O)OC(C)(C)C)C(C)C | -0.453
CC(C)=CCCC(C)=CCON=C1C[C@@H](O)[C@@H](O)[C@@H]2[C@@H]3C(=O)N(C[C@@H]4CCCO4)C(=O)[C@@H]3CC[C@@H]12 | 0.449
CCOC(=O)NN=C1C[C@@H](O)[C@@H](O)[C@@H]2[C@@H]3C(=O)N(C(C)(C)C)C(=O)[C@@H]3CC[C@@H]12 | 0.394
COCCCNC(=O)[C@]1(Cc2ccccc2)N=C(c2ccc(OCCCO)cc2)O[C@@H]1c1ccccc1 | 0.967
CC(C)=NOCc1ccc(-c2cc(-c3ccccc3)no2)cc1 | 0.29
COCCCNC(=O)[C@@]1(Sc2ccc(C)cc2)CC(=O)N(Cc2ccccc2)[C@@H]1c1ccc(CO)cc1I | -0.895
COc1ccc(-c2ccc3c(n2)CCCN3CC(O)CN2CCCc3nc(C)c(C)cc32)cc1 (stereo unspecified) | 0.63
CC(=O)OC[C@H]1O[C@H](CC=NOC[C@@H](C)[C@H](OCc2ccccc2)C(C)C)C=C[C@@H]1OC(C)=O | -0.0224
CC(CCC(=O)OC[C@H]1O[C@H](C#Cc2ccccc2)C=C[C@@H]1Oc1ccc(C)cc1)=NO[C@@H](C)c1cn([C@H](CO)Cc2ccccc2)nn1 | 0.161
COc1ccc([Si](C)(C)[C@H]2[C@H](CCO)O[C@@]3(C(=O)N(Cc4cccc(NC(=O)[C@H](C)O)c4)c4ccccc43)[C@@H]2C)cc1 | 0.612

— PubChem BioAssay
